Results filed as inconclusive are left out. Calls of active or inactive are those of the source. Rule for the calls, unless noted: active = hit-call score of the fitted dose curve at least 0.9, where 1 is the maximum; inactive = score below 0.9.
What was measured:
[1] = CCTE_Shafer_MEA_acute_spike_number: CCTE's Neural Acute Assay for Total Number of Spikes, Shafer Lab (AID 2284008);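 for AC50: curve fitted for decrease in spike count so AC50 reflects inhibitors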
Method in brief: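 Read-out is the total spike count over 40 min, expressed as percent change from each well's own pre-treatment baseline and fitted in the loss direction against DMSO. Rat cortical neurons were exposed at 0.03-40 uM on DIV 13 or 15.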

[2] = CCTE_Harrill_HTTr_Viability_MCF7: CCTE's 6-hour Cell Viability Assessment for the High-Throughput Transcriptomics (HTTr) Platform, in MCF-7 cells cultured in DMEM + 10% fetal bovine serum, Harrill Lab (AID 2284010)
Method in brief: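 Eight-point concentration series, six-hour exposure. Propidium iodide exclusion imaged to assess membrane integrity as a cytotoxicity readout; bidirectional fitting was done with DMSO as negative control and activity baseline.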

[3] = CCTE_Harrill_HTTr_Apoptosis_MCF7: CCTE's 6-hour Apoptosis Assessment for the High-Throughput Transcriptomics (HTTr) Platform, in MCF-7 cells cultured in DMEM + 10% fetal bovine serum, Harrill Lab (AID 2284011)
Method in brief: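 MCF-7 (DMEM + 10% FBS), 384-well; 8-pt dilution series, 6 h chemical exposure; caspase-3/7 activation via CellEvent Caspase 3/7 Green, HCI; bidirectional fit vs DMSO.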

[4] = CCTE_Shafer_MEA_acute_burst_number: CCTE's Neural Acute Assay for Single-Electrode Bursts, Shafer Lab (AID 2284013)
Method in brief: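 Burst totals were derived with adaptive spike detection (8x rms threshold) on filtered signals from rat cortical cultures; change relative to pre-treatment baseline after 40-min compound exposure (0.03-40 uM) was fitted in the negative direction against DMSO.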

[5] = CCTE_Shafer_MEA_acute_burst_duration_mean: CCTE's Neural Acute Assay for Mean Burst Duration, Shafer Lab (AID 2284014);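 note: hits are decreases in mean burst duration relative to DMSO controls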
Method in brief: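 Acute exposure of mature rat cortical networks (DIV 13 or 15) grown on microelectrode arrays to 0.03-40 uM compound. Mean burst duration compared with the 40-min pre-dose baseline over a 40-min post-dose recording at 37 C.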

[6] = CCTE_Shafer_MEA_acute_per_burst_spike_number_mean: CCTE's Neural Acute Assay for Average Number of Spikes Per Burst, Shafer Lab (AID 2284015);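 note: hits are decreases in mean spikes per burst versus baseline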
Method in brief: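 Primary rat cortical neurons on 48-well MEA plates, treated on DIV 13 or 15 at 0.03-40 uM. Spontaneous activity recorded 40 min before and 40 min after compound at 37 C; percent change in mean spikes per single-electrode burst per well, fitted in the loss direction versus DMSO.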

[7] = CCTE_Shafer_MEA_acute_interburst_interval_mean: CCTE's Neural Acute Assay for Mean Interburst Interval, Shafer Lab (AID 2284016);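 note: percent change of mean interburst interval versus each well's own pre-dose baseline; curves fitted for decrease in interburst interval relative to DMSO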
Method in brief: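 Primary rat cortical neurons on 16-electrode MEA wells were recorded 40 min at baseline on DIV 13 or 15, then 40 min after compound (0.03-40 uM), at 37 C. Value is percent change in mean interburst interval per well, DMSO as negative control.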

[8] = CCTE_Shafer_MEA_acute_burst_percentage_mean: CCTE's Neural Acute Assay for Percentage of Spikes in a Burst, Shafer Lab (AID 2284017);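 for AC50: curve fitted for loss of signal so potency reflects decreased burst percentage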
Method in brief: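 Primary rat cortical neurons on 16-electrode MEA wells; 40 min baseline recorded at DIV 13 or 15, then 40 min after compound (0.03-40 uM) at 37 C. Well-mean fraction of spikes in single-electrode bursts; percent change from baseline, DMSO as negative control.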

[9] = CCTE_Shafer_MEA_acute_burst_percentage_std: CCTE's Neural Acute Assay for Standard Deviation of Burst Percentage, Shafer Lab (AID 2284018);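 note: fitted in the negative direction so actives lower burst percentage SD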
Method in brief: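 Primary rat cortical neurons on 16-electrode MEA wells were recorded 40 min at baseline (DIV 13 or 15), then 40 min after compound (0.03-40 uM), at 37 C. Well value is SD across electrodes of spikes-in-bursts/total spikes; endpoint is percent change, DMSO-referenced.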

[10] = CCTE_Shafer_MEA_acute_per_network_burst_spike_number_mean: CCTE's Neural Acute Assay for Average Number of Spikes in a Network Burst, Shafer Lab (AID 2284019);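 for AC50: curve fitted for loss of signal so actives reduce spikes per network burst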
Method in brief: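 Acute exposure of rat primary cortical networks (DIV 13/15) on MEAs; adaptive spike detection at 8x rms noise, 37 C. Percent change in spikes per network burst after 40 min with compound (0.03-40 uM), negative direction vs DMSO.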

[11] = CCTE_Shafer_MEA_acute_per_network_burst_spike_number_std: CCTE's Neural Acute Assay for Standard Deviation of Number of Spikes in a Network Burst, Shafer Lab (AID 2284020);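 note: fitted for decrease in spike-number SD versus DMSO so actives lower it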
Method in brief: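 Acute MEA exposure, rat cortical neurons, 0.03-40 uM. Per-well % change versus own baseline; DMSO as negative control.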

[12] = CCTE_Shafer_MEA_acute_per_network_burst_electrodes_number_mean: CCTE's Neural Acute Assay for Mean Number of Electrodes in a Network Burst, Shafer Lab (AID 2284021);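 note: curves fitted for decreases only so hits reduce electrodes per burst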
Method in brief: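 Primary rat cortical networks, mwMEA, 37 C. 20 min stabilization, 40 min baseline, compound 0.03-40 uM, 40 min re-record. Wells need >=10 active electrodes; percent change per well, negative fitting direction.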

[13] = CCTE_Simmons_MITO_basal_resp_rate: CCTE's HepG2 Seahorse XF Respirometric Screening Assay at Basal Respiratory State, Simmons Lab (AID 2284001); conditions: actives raise or lower the signal
Method in brief: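 Readout is oxygen consumption rate after test compound injection, measured by Seahorse XF in HepG2 cells. Seven concentrations from 125 nM up to 100 uM final are tested, and activity in either direction is fitted against DMSO.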

[14] = CCTE_Simmons_MITO_max_resp_rate: CCTE's HepG2 Seahorse XF Respirometric Screening Assay at Maximal Respiratory State [uncoupled], Simmons Lab (AID 2284002); conditions: actives raise or lower the signal
Method in brief: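 Read-out is oxygen consumption rate at maximal respiration, taken after FCCP uncoupling of compound-treated HepG2 cells. Seven final concentrations from 125 nM to 100 uM were tested, each in three biological replicates.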

[15] = CCTE_Simmons_MITO_viability: CellTiter-Glo Viability Assessment for CCTE's HepG2 Seahorse XF Respirometric Screening Assay [post-hoc], Simmons Lab (AID 2284007; active = hit-call score of the fitted dose curve at least 0.9, where 1 is the maximum;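 for AC50: cells exposed to chemical for 90 min before the ATP read; actives lower ATP signal relative to DMSO baseline meaning reduced viability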)
Method in brief: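 Post-hoc viability check on the HepG2 respirometry plates: luciferase-based ATP signal measured once, after 90 min compound exposure spanning 125 nM–100 uM final. Activity was referenced to DMSO as baseline.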

[16] = CCTE_Harrill_HTTr_CellCount_MCF7: CCTE's Cell Proliferation Assessment for the High-Throughput Transcriptomics (HTTr) Platform, Harrill Lab (AID 2284012; active = hit-call score of the fitted dose curve at least 0.9, where 1 is the maximum;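 note: count of Hoechst-stained nuclei per well by high-content imaging in MCF-7 cells; cells exposed to compound for six hours; intended direction is loss of nuclei count meaning fewer cells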)
Method in brief: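 For this full-screen endpoint, MCF-7 cultures received eight compound dilutions for six hours. Well nuclei counts from Hoechst imaging were analyzed relative to DMSO.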

[17] = target: Nucleoli Translocation, AR (gene 367) (UniProt P10275); test: UPITT_HCI_U2OS_AR_TIF2_Nucleoli_Agonist: University of Pittsburgh U2OS Androgen Receptor-Transcriptional Intermediary Factor 2 (AR-TIF2) Agonism High Content Imaging Assay for Nucleoli Translocation (AID 2283998; active = hit-call score of the fitted dose curve at least 0.9, where 1 is the maximum)
Sequence of Nucleoli Translocation, AR (gene 367) (P10275 whole entry, looked up): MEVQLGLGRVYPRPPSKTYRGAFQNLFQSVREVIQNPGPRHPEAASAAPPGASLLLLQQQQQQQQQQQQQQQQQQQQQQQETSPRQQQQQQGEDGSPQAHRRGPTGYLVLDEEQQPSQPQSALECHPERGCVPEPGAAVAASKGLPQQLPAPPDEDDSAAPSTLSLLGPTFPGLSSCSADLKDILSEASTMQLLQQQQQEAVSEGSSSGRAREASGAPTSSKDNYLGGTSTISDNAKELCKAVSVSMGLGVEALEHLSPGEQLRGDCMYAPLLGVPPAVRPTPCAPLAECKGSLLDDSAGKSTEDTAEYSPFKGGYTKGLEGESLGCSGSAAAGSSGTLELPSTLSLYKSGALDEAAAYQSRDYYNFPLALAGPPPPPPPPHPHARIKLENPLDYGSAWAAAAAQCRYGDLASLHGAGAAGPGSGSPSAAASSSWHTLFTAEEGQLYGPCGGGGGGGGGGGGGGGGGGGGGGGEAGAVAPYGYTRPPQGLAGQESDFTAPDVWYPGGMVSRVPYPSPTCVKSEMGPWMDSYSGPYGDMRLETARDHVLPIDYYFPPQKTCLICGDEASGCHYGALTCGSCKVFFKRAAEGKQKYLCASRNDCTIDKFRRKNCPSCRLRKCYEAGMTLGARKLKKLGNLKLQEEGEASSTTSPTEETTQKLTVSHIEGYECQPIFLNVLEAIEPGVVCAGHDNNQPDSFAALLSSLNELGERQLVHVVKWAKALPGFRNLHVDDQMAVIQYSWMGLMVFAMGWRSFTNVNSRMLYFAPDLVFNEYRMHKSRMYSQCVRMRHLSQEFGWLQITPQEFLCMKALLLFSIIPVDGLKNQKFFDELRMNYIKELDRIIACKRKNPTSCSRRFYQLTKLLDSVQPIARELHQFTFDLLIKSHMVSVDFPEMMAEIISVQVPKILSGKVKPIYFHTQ
Method in brief: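 Readout is red (AR-RFP) fluorescence localized to nucleoli, measured by high-content imaging and analysed for increase relative to DMSO. Compound series spanned 0.195 to 50 uM final in 0.5% DMSO.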

[18] = target: Ratio of Nucleoli Translocation and Cytoplasm, AR (gene 367) (UniProt P10275); test: UPITT_HCI_U2OS_AR_TIF2_Nucleoli_Cytoplasm_Ratio_Antagonist: University of Pittsburgh U2OS Androgen Receptor-Transcriptional Intermediary Factor 2 (AR-TIF2) Antagonism High Content Imaging Assay for Ratio of Nucleoli Translocation and Cytoplasm (AID 2283999; active = hit-call score of the fitted dose curve at least 0.9, where 1 is the maximum;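 note: antagonists lower the DHT-driven ratio of nucleolar to cytoplasmic red signal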)
Sequence of Ratio of Nucleoli Translocation and Cytoplasm, AR (gene 367) (P10275 whole entry, looked up): as above
Method in brief: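 This antagonist-mode endpoint tracks AR-RFP localisation, the nucleolus-to-cytoplasm intensity ratio, in TIF2-GFP-coexpressing U2OS cells. DMSO stays at or below 0.5%; testing spans 20 uM single-dose and 0.195–50 uM series, with DHT setting the activity baseline.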

[19] = target: Ratio of Nucleoli Translocation and Cytoplasm, AR (gene 367) (UniProt P10275); test: UPITT_HCI_U2OS_AR_TIF2_Nucleoli_Cytoplasm_Ratio_Agonist: University of Pittsburgh U2OS Androgen Receptor-Transcriptional Intermediary Factor 2 (AR-TIF2) Agonism High Content Imaging Assay for Ratio of Nucleoli Translocation and Cytoplasm (AID 2284000; active = hit-call score of the fitted dose curve at least 0.9, where 1 is the maximum;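 note: hits raise the red nucleolar to cytoplasm ratio above vehicle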)
Method in brief: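 Primary screen at 20 uM final (0.2% DMSO), then triplicate confirmation and dose-response from 0.195 to 50 uM final (0.5% DMSO). Cells: U2OS with AR-RFP and TIF2-GFP. Endpoint is the nucleoli/cytoplasm red-fluorescence ratio, gain-of-signal vs DMSO.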

[20] = test system: DIO1 (gene 1733); test: CCTE_GLTED_hDIO1: CCTE's human Deiodinase 1 (DIO1) Inhibition Assay, Great Lakes Toxicology and Ecology Division (GLTED) Lab (AID 2283987; active = hit-call score of the fitted dose curve at least 0.9, where 1 is the maximum;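 note: isolated human DIO1 enzyme in a cell-free setup rather than cells; enzyme activity read as free iodide liberated from substrate via Sandell-Kolthoff colorimetry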)
Method in brief: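 Inhibition of human deiodinase 1 is scored as reduced iodide liberation after a 3 h enzyme–chemical incubation, detected colorimetrically by the Sandell-Kolthoff reaction against DMSO controls.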

Measured: AC50

C=C(C)CN(CC)c1c([N+](=O)[O-])cc(C(F)(F)F)cc1[N+](=O)[O-]
inactive: [2] | [3] | [4] | [5] | [6] | [7] | [8] | [9] | [10] | [11] | [12]
active: [1] 31.9 µM

Cc1c(COC(=O)[C@@H]2[C@H](/C=C(\Cl)C(F)(F)F)C2(C)C)cccc1-c1ccccc1
active: [5] 1.47 µM | [8] 0.756 µM | [11] 0.931 µM
inactive: [13] | [14] | [15] | [1] | [2] | [3] | [16] | [4] | [6] | [7] | [9] | [10] | [12]

CCOP(=S)(OCC)Oc1nc(Cl)n(C(C)C)n1
active: [13] 29.3 µM | [14] 38.5 µM
inactive: [15] | [2] | [16]

CCNP(=S)(OC)O/C(C)=C/C(=O)OC(C)C (centres undefined)
inactive: [15] | [2] | [3] | [16]
active: [13] 37.9 µM | [14] 18.1 µM

CN/C(=N\[N+](=O)[O-])NCc1cnc(Cl)s1
inactive: [1] | [2] | [3] | [16] | [4] | [5] | [6] | [7] | [8] | [9] | [10] | [11] | [12]

CCN(CC)c1nc(C)cc(OP(=S)(OC)OC)n1
inactive: [13] | [14] | [15] | [2] | [16]

CC(C)N1C(=O)N(c2ccccc2)CSC1=NC(C)(C)C
active: [1] 5.21 µM | [4] 4.94 µM | [6] 20 µM | [8] 20 µM | [10] 13.5 µM | [11] 17.6 µM | [12] 17.4 µM
inactive: [17] | [18] | [19] | [13] | [14] | [2] | [16] | [5] | [7] | [9]

CCOc1nc(F)cc2nc(S(=O)(=O)Nc3c(Cl)cccc3Cl)nn12
inactive: [1] | [2] | [3] | [4] | [5] | [6] | [7] | [8] | [9] | [10] | [11] | [12]
active: [20] 38.8 µM

CCOP(=O)(OCC)Oc1nc(Cl)c(Cl)cc1Cl
active: [13] 29.6 µM | [14] 49.8 µM | [15] 10.7 µM | [1] 3.95 µM | [5] 0.00298 µM | [6] 0.00298 µM | [8] 34.9 µM | [9] 32.5 µM | [10] 0.00674 µM | [12] 0.0114 µM
inactive: [19] | [2] | [16] | [4] | [7] | [11]

N#Cc1c[nH]cc1-c1cccc2c1OC(F)(F)O2
active: [13] 77.1 µM | [1] 4.28 µM | [6] 20 µM | [8] 20 µM | [9] 32.4 µM | [11] 20 µM
inactive: [15] | [2] | [3] | [4] | [5] | [7] | [10] | [12]

O=C1C2CC=CCC2C(=O)N1SC(Cl)(Cl)Cl (centres undefined)
active: [20] 53.8 µM | [13] 59.9 µM | [14] 67.8 µM
inactive: [15] | [2] | [3] | [16]

CCN(CC)C(=O)C(C)Oc1cccc2ccccc12 (centres undefined)
inactive: [13] | [2] | [3]
active: [14] 32.7 µM | [15] 50 µM
